Source: PubChem BioAssay (NCATS)
Values joined by “and” are separate entries in the source; they are usually repeats but may differ in a detail not shown here. Equal values may be shown once. Inconclusive results are not listed. Active and inactive are the calls of the source. Unless noted, how the calls were made is not given here.

Assays:
[1] = qHTS profiling for inhibitors of Plasmodium falciparum (3D7) proliferation (AID 743322);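 further: infected erythrocytes exposed to compound for 72 h before lysis; 100% = DMSO vehicle wells and 0% = 0.29 µM artemisinin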; details: P. falciparum 3D7 proliferation; at 28.7 µM (top of the series)
Summary of the method: (§1)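 Erythrocytes infected with P. falciparum (0.3% parasitemia, 2.5% hematocrit) incubated with compounds 72 h at 37 C, 5% CO2. Lysis with saponin/Triton buffer containing SYBR Green I, overnight at room temperature in the dark; DNA fluorescence (485/535 nm) normalised to 0.29 uM artemisinin and DMSO.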

[2] = qHTS profiling for inhibitors of Plasmodium falciparum (DD2) proliferation (AID 743323); details: lower = more inhibition; at 28.7 µM (top of the series)
Summary of the method: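 P. falciparum Dd2-infected erythrocytes (0.3% parasitemia, 2.5% hematocrit) exposed 72 h at 37 C, 5% CO2. Lysis with SYBR Green, overnight at room temperature, fluorescence 485/535 nm; normalized to 0.29 uM artemisinin and DMSO.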

[3] = qHTS profiling for inhibitors of Plasmodium falciparum (HB3) proliferation (AID 743324; active means well fitted curve in the direction sought with a large enough effect; an effect the other way counts as inactive or inconclusive;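 further: 100% = DMSO vehicle wells and 0% = artemisinin-treated control wells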); details: Plasmodium falciparum HB3 blood-stage proliferation; at 28.7 µM (top of the series)
Summary of the method: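 P. falciparum HB3 grown in erythrocytes (0.3% parasitemia, 2.5% hematocrit final) with compound for 72 h at 37 C, 5% CO2. Parasite DNA detected by SYBR Green after saponin/triton lysis overnight; normalized to 0.29 uM artemisinin and DMSO.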

[4] = qHTS profiling of the MIPE4 collection as inhibitors of Plasmodium falciparum (3D7) proliferation (AID 743344);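 further: scaled between DMSO vehicle wells and 0.29 µM artemisinin as full inhibition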; details: P. falciparum 3D7 in erythrocytes, SYBR Green DNA fluorescence, 72 h; at 28.5 µM (top of the series) unless noted
Summary of the method: as §1

[5] = qHTS profiling of the MIPE4 collection as inhibitors of Plasmodium falciparum (DD2) proliferation (AID 743345); details: P. falciparum Dd2 in erythrocytes, SYBR Green DNA, 72 h; at 28.5 µM (top of the series) unless noted
Summary of the method: as §1

[6] = qHTS profiling of the MIPE4 collection as inhibitors of Plasmodium falciparum (DD2) proliferation (Rep 2) (AID 743346); details: P. falciparum Dd2 in erythrocytes, SYBR Green DNA, 72 h; at 28.5 µM (top of the series) unless noted
Summary of the method: as §1

[7] = qHTS profiling of the MIPE4 collection as inhibitors of Plasmodium falciparum (HB3) proliferation (AID 743347);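 further: plate controls were DMSO vehicle wells for no effect and artemisinin wells for full effect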; details: P. falciparum HB3 in erythrocytes, SYBR Green DNA, 72 h; at 28.5 µM (top of the series) unless noted
Summary of the method: as §1

[8] = High-throughput drug toxicity screening in the BPDCN cell line Gen2.2 (AID 1224824); details: Gen2.2 BPDCN cells; at 45.8 µM (top of the series) unless noted;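 further: cells exposed to compounds for 48 h before reading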
Summary of the method: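 CellTiter-Glo luminescence read after 48 h compound exposure at 37 C defines viability; percent activity set with DMSO as 100% and bortezomib (9.2 uM final) as 0%. 500 exponentially growing cells per well, RPMI plus 10% FBS.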

[9] = High-throughput drug toxicity screening in the BPDCN cell line Cal-1 (AID 1224825); details: Cal-1 BPDCN cell viability, qHTS; at 45.8 µM (top of the series) unless noted
Summary of the method: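 Exponentially growing Cal-1 cells, 500 per well in phenol red-free RPMI with 10% FBS, were exposed to compounds for 48 h at 37 °C, 5% CO2. Viability was read by CellTiter-Glo luminescence and normalised to DMSO (100%) and 9.2 uM bortezomib (0%).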

[10] = qHTS assay for cell viability of the p53RE-bla HCT-116 cell line (AID 743292; active means well fitted curve in the direction sought with a large enough effect; an effect the other way counts as inactive or inconclusive; further: on the % scale 0 is the no-effect control and ±100 the full control effect; nearly all actives have a fitted effect of over 55% in size)
Summary of the method: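 ATP-based luminescence, 16 h compound exposure at 37 C, p53RE-bla HCT-116 cells at 4,000/well.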

SMILES	remaining parasite growth % (stronger effect = lower value) [1]	activity, percent of control [2]	remaining proliferation (% of control), lower = more inhibition [3]	parasite growth, % of DMSO control [4]	parasite growth remaining, % of DMSO control (lower = more inhibition) [5]	parasite growth, % of control (lower = inhibition) [6]	growth, % of control [7]	cell viability, % of control (lower = more cytotoxic) [8]	viability (% of control) [9]	outcome [10]
Cc1cc(Nc2cc(NC(=O)c3c(Cl)cccc3Cl)ccn2)nc(N)n1	0.674%	6.07%	-0.262%	5.6%	6.82%	10.1%	8.82%	12.1%	8.08%	
O=C(NC1CCNCC1)c1[nH]ncc1NC(=O)c1c(Cl)cccc1Cl	5.64% and 1.64%	9.64% and 5.01%	9.9% and 2.81%	10.8%	11.4%	22%	8.44%	5.14%	2.11%	
CS(=O)(=O)N1CCN(Cc2cc3nc(-c4cccc5[nH]ncc45)nc(N4CCOCC4)c3s2)CC1								27.2%	27.7%	
C=CC(=O)Nc1cc2c(Nc3ccc(F)c(Cl)c3)ncnc2cc1C#CC(C)(C)N1CCN(C)CC1	-1.21%	-0.164%	-0.161%	9.4%	8.69%	18%	4.67%	6.93%	1.87%	
CCOC(=O)C1=C(C)NC2=C(C(=O)CC(C)(C)C2)C1c1ccc(-c2ccccc2)cc1 (stereo unspecified)								5.24%	4.47%	
CCN(CC)CCCCNc1ncc2cc(-c3cc(OC)cc(OC)c3)c(NC(=O)NC(C)(C)C)nc2n1	-0.484%	1.21%	0.178%	5.7%	9.87%	8%	5.53%	4.8%	1.79%	
Cc1nc2cnc3ccc(C#Cc4cccnc4)cc3c2n1-c1ccc(C(C)(C)C#N)cc1	-1.11%	0.126%	-0.656%	4.38%	7.19%	13.9%	3.51%	3.34%	16.6%	
C=CC(=O)N1CCC[C@@H](n2nc(-c3ccc(Oc4ccccc4)cc3)c3c(N)ncnc32)C1								43.2%	6.59%	
CCCNC(=O)Nc1ccc(Oc2ncnc3cc(OC)c(OC)cc23)cc1Cl								69.6%	92.7%	
Fc1cc(-c2cccc3ncc(-c4cnn(C5CCNCC5)c4)nc23)cc(F)c1CN1CCOCC1								5.16%	5.7%	
CC(NCc1ccc2c(c1)nc(NC(=O)c1ccc(-c3cn[nH]c3)s1)n2CC(C)(C)O)C(C)(C)C (stereo unspecified)	-1.9%	-0.339%	-1%	5.17%	7.07%	9.25%	3.84%	2.71%	2.63%	
O=C(O)CCCc1c[nH]c2ccccc12					20.4%	142%	102%	90.6%	32.3%	inactive
N#Cc1c(O)c2c(-c3ccc(-c4ccccc4O)cc3)csc2[nH]c1=O	93.3%	96%	87.6%	70.3%	94.8%	47.7%	71.1%	185%	108%	
CCCCCN(CCC12CC3CC(CC(C3)C1)C2)C(=O)NCCCc1ccncc1	7.44%	32.6%	7.47%	6.26%	11.7%	13.6%	6.74%	111%	94.4%	
COc1ccc(CC2SC(=O)NC2=O)cc1C(=O)NCc1ccc(C(F)(F)F)cc1 (stereo unspecified)	90.2%	93.1%	54.2%	32.5%	91.4%	56.9%	55.5%	96%	84.9%	
Cc1ccc(C(N)=O)cc1Nc1nccc(-c2cn(C(C)C)c3cnccc23)n1	-1.17%	0.145%	-1.54%	5.53%	6.53%	7.77%	3.05%	4.31%	3.01%	
Nc1nccc(Oc2ccc(NC(=O)c3c[nH]cc(-c4ccc(F)cc4)c3=O)cc2F)c1Cl	7.57%	18.6%	1.21%	4.72%	50.4%	8.39%	6.32%	7.66%	5.21%	
COCCn1c2c([n+](Cc3cnccn3)c1C)C(=O)c1ccccc1C2=O	-1.59%	-0.193%	-1.98%	9.02%	6.3%	11.6%	6.61%	9.73%	3.5%	
COc1cc(C(C)C)c2c(c1)S(=O)(=O)N(COc1cc(=O)n3cccc(OCCN4CCCCC4)c3n1)C2=O	105%	94.1%	89.5%	101%	95.7%	114%	107%	3.67%	10.9%	
CC(C)c1ccccc1Cc1cc(C(=O)Nc2ccc(S(=O)(=O)c3ccccc3C(C)(C)C)cc2)c(O)c(O)c1O	0.404%	2.09%	-0.184%	5.18%	6.18%	11.2%	7.71%	20.8%	14.8%	
COc1ccc(C=Cc2cc(OC)c(OC)c(OC)c2)cc1O	92%	104%	84.7%	36%	21.1%	44%	22.3%	10.8%	8.52%	

SMILES	remaining parasite growth % (stronger effect = lower value) [1]	activity, percent of control [2]	remaining proliferation (% of control), lower = more inhibition [3]	parasite growth, % of DMSO control [4]	parasite growth remaining, % of DMSO control (lower = more inhibition) [5]	parasite growth, % of control (lower = inhibition) [6]	growth, % of control [7]	cell viability, % of control (lower = more cytotoxic) [8]	viability (% of control) [9]	outcome [10]
C[C@@H](Oc1cc(-n2cnc3ccc(CN4CCN(C)CC4)cc32)sc1C(N)=O)c1ccccc1C(F)(F)F	-0.0099%	3.25%	1.38%	6.16%	7.2%	13.9%	6.6%	3.33%	3.46%	
Cc1ccc(S(=O)(=O)Nc2cc(Cl)ccc2C(=O)Nc2nc(-c3ccccc3)cs2)cc1	11.7%	6.55%	8.77%	64.3%	16.4%	21.2%	49.7%	172%	96.8%	
Cc1ccc(-c2ncn(-c3ccc(Nc4nccc(-c5cccc(N6CCOCC6)c5)n4)cc3)n2)cn1	3.9%	4.15%	5.18%	5.55%	6.69%	11.5%	8.45%	5.12%	3.62%	
COC(=O)C[C@](O)(CCCC(C)(C)O)C(=O)O[C@@H]1C(OC)=C[C@]23CCCN2CCc2cc4c(cc2[C@H]13)OCO4								131%	134%	
CN(C)CCCN=c1c2ccccc2n(C)c2[nH]c(=O)n(C)c(=O)c12	5.55%	15.1%	3.8%	5.98%	10.8%	9.14%	3%	2.75%	4%	
CNc1nccc(-c2cccnc2Oc2cc(C(=O)Nc3cccc(C(F)(F)F)c3)ccc2C)n1	5.98%	13.8%	3.23%	6.2%	31.1%	19.8%	7.15%	13%	15.7%	
Nc1nc(Nc2ccc(S(N)(=O)=O)cc2)nn1C(=O)c1c(F)cccc1F	14.8%	9.84%	10.9%	16.5%	11.8%	14.1%	9.06%	13.3%	6.01%	
Cc1[nH]nc2ccc(-c3cncc(OC[C@@H](N)Cc4ccccc4)c3)cc12	30.1%	14.2%	17.9%	19.3%	38%	20.4%	8.27%	7.91%	3.31%	
Cn1c(=O)n(-c2ccc(C(C)(C)C#N)cc2)c2c3cc(-c4cnc5ccccc5c4)ccc3ncc21	1.17%	10.2%	1.06%	5.06%	7.73%	6.52%	2.31%	8.42%	11.9%	
Clc1cccc(-n2nnnc2NCc2ccccc2Oc2ccccn2)c1Cl								100%	100%	
CC(C)(C)c1cc(C(C)(C)C)c(NC(=O)c2c[nH]c3ccccc3c2=O)cc1O	33.5%	28.9%	18.9%	106%	95.2%	88.9%	57.9%	105%	102%	
Cc1cnc(-c2cnc(NCCNc3ccc(C#N)cn3)nc2-c2ccc(Cl)cc2Cl)[nH]1	89%	90.2%	53.7%	34.7%	76.5%	40.9%	27.2%	229%	38.3%	
COc1cc2c(Oc3ccc4[nH]c(C)cc4c3F)ncnc2cc1OCCCN1CCCC1	-0.853%	1.27%	0.351%	6.49%	8.16%	15.9%	6.98%	7.59%	6.46%	
C=C1C(=CC=C2CCC[C@]3(C)[C@@H]([C@H](C)C=C[C@H](C)C(C)C)CC[C@@H]23)C[C@@H](O)C[C@@H]1O	88.6%	102%	92.2%	6.24%	7.23%	7.88%	9.22%	104%	5.8%	
CC(C)(C)c1cc(NC(=O)Nc2ccc(-c3cn4c(n3)sc3cc(OCCN5CCOCC5)ccc34)cc2)no1	-1.57%	0.456%	-0.226%	4.46%	7.47%	15.2%	2.53%	252%	75.9%	
COc1ccc(OC)c(-c2nnc3ccc(-c4ccc(OC)c(O[C@@H]5CCOC5)c4)nn23)c1	-0.0314%	0.138%	0.357%	5.33%	6.53%	16%	8.79%	6.73%	3.56%	
CC1(C)CCC(c2ccc(Cl)cc2)=C(CN2CCN(c3ccc(C(=O)NS(=O)(=O)c4ccc(N[C@H](CCN5CCOCC5)CSc5ccccc5)c(S(=O)(=O)C(F)(F)F)c4)cc3)CC2)C1	0.209%	2.76%	-0.0239%	17.1%	8.31%	16.8%	9.9%	7.3%	16.1%	
NC(=O)c1c(OCc2c(F)cc(Br)cc2F)nsc1NC(=O)NCCCCN1CCCC1	-0.239%	17.3%	2.02%	47.5%	74.6%	42.1%	5.84%	24.4%	4.13%	
C[C@]1(CO)CN(c2cc(C(=O)Nc3ccc4c(c3)-c3c(c(C(N)=O)nn3-c3ccc(F)cc3)CC4)c(Cl)cn2)C[C@@]1(C)CO	50.5%	56.4%	6.49%	11.4%	17.1%	38.3%	9.48%	27.2%	6.89%	
Cc1[nH]c2ccccc2c1CCNCc1ccc(C=CC(=O)NO)cc1	-0.764%	-0.223%	-0.887%	4.38%	7.14%	6.72%	2.36%	7.87%	7.62%	
NC(=O)Nc1cc(-c2cccc(F)c2)sc1C(=O)N[C@H]1CCCNC1	-0.937%	5.1%	0.699%	7.3%	10.6%	15.5%	6.42%	7.53%	4.12%	
